Data on 36 targets can be found in the supplement of paper PMC10849652.

Targets with a hit are over-represented here; the source holds about 7,900 in all. About 0.6% of all pairs of compound and target were hits. Unmarked numbers belong to inactive results.

Chain of UniProt Q9BUB7 (Q9BUB7 whole entry, looked up): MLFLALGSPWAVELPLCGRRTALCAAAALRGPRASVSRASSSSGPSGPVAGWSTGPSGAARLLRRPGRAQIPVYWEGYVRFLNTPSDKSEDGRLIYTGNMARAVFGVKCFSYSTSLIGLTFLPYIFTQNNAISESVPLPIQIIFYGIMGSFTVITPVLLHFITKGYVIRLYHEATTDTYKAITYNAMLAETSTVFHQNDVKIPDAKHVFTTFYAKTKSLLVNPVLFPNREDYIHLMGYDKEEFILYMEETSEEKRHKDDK
Chain of UniProt Q9NUM4 (Q9NUM4 whole entry, looked up): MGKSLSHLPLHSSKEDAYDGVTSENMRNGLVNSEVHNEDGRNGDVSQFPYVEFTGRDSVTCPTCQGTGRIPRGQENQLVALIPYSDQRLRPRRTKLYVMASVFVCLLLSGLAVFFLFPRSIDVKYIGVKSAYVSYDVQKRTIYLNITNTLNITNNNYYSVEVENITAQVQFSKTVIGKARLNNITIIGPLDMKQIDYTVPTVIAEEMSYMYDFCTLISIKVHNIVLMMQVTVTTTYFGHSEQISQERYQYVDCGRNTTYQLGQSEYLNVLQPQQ
Chain of UniProt Q8N4H5 (Q8N4H5 whole entry, looked up): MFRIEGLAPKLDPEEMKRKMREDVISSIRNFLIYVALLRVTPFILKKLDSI
Chain of UniProt Q9P253 (Q9P253 whole entry, looked up): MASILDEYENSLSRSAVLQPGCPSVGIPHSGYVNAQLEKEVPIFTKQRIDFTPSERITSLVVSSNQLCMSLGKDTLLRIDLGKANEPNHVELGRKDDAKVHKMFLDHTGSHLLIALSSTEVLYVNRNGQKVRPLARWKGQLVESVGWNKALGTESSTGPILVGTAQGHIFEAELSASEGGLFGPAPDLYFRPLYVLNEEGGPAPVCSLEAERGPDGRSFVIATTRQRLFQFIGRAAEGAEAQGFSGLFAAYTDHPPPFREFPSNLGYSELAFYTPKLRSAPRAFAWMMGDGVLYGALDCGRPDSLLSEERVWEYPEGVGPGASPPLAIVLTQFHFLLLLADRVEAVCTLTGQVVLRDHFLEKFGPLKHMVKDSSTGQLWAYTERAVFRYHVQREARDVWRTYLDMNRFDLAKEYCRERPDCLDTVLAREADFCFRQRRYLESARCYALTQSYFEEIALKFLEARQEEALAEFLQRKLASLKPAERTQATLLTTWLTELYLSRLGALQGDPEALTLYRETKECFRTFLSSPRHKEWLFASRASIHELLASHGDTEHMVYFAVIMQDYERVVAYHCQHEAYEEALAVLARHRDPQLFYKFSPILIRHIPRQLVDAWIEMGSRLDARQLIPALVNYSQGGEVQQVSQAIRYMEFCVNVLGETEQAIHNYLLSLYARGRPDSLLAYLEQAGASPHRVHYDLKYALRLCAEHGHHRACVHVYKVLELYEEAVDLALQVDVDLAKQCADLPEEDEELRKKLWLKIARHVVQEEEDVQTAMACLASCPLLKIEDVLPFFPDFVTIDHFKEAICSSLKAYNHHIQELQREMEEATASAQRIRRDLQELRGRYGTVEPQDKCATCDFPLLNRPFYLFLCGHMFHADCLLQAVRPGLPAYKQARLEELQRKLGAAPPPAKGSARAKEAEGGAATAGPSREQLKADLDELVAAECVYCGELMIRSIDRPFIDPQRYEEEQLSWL
Chain of UniProt A3KMH1 (A3KMH1 whole entry, looked up): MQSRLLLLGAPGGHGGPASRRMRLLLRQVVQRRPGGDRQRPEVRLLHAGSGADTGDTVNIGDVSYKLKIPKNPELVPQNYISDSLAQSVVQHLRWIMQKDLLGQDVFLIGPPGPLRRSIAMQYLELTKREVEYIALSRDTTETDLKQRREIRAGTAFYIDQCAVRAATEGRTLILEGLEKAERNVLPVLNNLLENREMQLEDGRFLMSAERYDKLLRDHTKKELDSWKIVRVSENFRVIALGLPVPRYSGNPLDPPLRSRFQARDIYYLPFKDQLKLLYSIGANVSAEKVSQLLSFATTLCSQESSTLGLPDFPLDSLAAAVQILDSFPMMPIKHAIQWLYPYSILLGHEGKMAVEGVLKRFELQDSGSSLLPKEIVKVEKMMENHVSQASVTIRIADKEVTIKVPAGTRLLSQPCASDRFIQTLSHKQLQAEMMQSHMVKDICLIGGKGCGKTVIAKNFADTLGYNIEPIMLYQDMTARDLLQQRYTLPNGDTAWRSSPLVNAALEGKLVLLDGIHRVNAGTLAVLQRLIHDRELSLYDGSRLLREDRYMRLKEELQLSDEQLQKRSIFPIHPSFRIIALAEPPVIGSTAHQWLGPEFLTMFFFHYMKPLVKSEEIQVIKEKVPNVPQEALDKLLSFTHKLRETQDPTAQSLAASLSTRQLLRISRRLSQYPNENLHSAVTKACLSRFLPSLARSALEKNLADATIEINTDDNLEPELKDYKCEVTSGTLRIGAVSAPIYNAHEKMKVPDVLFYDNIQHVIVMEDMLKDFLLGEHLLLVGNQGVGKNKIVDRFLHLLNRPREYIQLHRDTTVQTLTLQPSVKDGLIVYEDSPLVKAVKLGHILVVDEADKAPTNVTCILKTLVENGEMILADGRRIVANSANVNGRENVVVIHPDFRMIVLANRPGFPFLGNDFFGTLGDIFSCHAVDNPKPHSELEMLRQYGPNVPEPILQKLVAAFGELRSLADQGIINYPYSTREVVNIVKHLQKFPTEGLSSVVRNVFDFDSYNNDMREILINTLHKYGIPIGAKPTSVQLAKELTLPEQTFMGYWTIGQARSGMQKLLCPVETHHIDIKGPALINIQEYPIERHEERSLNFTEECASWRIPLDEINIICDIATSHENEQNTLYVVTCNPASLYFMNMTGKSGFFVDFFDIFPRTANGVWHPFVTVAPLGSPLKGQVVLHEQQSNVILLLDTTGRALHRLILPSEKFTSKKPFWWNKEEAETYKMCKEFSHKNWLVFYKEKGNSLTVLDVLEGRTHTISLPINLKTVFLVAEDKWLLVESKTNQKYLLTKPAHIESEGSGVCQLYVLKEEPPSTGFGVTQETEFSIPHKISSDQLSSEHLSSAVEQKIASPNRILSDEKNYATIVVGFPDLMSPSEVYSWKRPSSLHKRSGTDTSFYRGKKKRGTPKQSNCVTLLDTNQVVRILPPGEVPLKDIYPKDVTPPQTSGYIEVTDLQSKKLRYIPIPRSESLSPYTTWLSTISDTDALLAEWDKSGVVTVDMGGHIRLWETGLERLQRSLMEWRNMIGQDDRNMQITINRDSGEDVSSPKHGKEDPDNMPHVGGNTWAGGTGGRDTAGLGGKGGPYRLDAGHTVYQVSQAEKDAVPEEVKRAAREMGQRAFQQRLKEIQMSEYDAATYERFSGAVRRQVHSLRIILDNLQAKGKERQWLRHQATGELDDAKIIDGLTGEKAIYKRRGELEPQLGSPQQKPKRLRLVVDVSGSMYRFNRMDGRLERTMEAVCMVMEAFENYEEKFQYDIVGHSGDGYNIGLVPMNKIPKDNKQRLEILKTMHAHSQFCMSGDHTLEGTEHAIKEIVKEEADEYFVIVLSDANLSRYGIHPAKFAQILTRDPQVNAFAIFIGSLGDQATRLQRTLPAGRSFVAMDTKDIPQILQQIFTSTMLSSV
Chain of UniProt O95155 (O95155 whole entry, looked up): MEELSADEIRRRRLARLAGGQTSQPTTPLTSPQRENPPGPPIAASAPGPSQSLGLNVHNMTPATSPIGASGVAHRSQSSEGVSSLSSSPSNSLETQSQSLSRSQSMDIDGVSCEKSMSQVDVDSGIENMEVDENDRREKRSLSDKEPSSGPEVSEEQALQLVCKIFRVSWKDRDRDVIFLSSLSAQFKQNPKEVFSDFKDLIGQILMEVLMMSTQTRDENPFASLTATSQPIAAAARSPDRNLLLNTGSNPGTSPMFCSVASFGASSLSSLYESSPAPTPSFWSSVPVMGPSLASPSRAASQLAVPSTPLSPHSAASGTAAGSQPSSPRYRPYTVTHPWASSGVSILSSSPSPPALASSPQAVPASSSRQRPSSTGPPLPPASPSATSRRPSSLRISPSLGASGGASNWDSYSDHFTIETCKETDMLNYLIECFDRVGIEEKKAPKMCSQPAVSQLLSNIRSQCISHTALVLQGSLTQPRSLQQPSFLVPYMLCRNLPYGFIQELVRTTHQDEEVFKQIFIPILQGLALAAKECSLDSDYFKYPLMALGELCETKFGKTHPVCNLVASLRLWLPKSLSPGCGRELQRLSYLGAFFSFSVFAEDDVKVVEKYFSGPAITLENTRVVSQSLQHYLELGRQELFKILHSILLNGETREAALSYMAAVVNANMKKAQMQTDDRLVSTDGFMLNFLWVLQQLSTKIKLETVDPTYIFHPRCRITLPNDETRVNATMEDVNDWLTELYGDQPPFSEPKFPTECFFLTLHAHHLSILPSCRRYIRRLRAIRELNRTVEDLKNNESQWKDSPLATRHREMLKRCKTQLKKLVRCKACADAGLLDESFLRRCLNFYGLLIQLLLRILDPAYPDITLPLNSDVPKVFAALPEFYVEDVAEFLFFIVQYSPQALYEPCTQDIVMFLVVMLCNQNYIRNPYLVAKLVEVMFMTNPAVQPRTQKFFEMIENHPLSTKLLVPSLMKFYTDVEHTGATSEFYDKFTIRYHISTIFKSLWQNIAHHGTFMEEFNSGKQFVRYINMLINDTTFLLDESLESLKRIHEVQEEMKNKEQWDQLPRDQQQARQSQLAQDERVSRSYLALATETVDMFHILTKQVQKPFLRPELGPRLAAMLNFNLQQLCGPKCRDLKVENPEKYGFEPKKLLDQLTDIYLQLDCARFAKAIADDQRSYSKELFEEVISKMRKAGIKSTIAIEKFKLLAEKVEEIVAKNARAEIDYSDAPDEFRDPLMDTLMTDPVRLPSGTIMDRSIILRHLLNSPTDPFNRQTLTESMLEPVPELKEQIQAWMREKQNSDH
Chain of UniProt Q9P0T7 (Q9P0T7 whole entry, looked up): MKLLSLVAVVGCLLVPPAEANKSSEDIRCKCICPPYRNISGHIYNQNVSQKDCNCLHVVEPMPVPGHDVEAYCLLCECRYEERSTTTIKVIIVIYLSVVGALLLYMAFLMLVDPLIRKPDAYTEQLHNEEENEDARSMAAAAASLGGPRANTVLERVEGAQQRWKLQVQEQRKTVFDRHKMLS

Compound in the assay: COc1cc2ncnc(Nc3ccc(F)c(Cl)c3)c2cc1OCCCN1CCOCC1 [gefitinib]
Nature of the assay: log2 fold change, soluble protein after heating vs DMSO (PISA); higher = thermal stabilisation; K562 cells, 10 uM, 30 min; active = over 0.2 and 3.5 SD of the protein, either way, in both replicates (recomputed). The procedure, abridged:
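K562 cells at 2×10^6 cells/mL were given 10 μM compound for 30 min. Aliquots then went through 3 min of heating across 48°C-58°C, were pooled, and were extracted in PBS with 0.5% NP-40 at 4°C, and the supernatant after 21,000xg for 90 min was quantified by TMTpro 16plex LC-MS/MS with channel sums equalised. Thermal stability relative to control samples, from duplicates, is given as log2 fold change.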
As to VPS18 (UniProt Q9P253), the log2 fold change was -0.028. To TRAPPC11 (UniProt Q7Z392) belongs -0.012.

Turning to VDAC1 (UniProt P21796), the log2 fold change was -0.007. To TNPO1 (UniProt Q92973) belongs -0.001; to UGDH (UniProt O60701), 0.118. For the target UCHL5 (UniProt Q9Y5K5), the log2 fold change is 0.008. For the target TP53BP1 isoform 2 (UniProt Q12888), the log2 fold change was -0.014. As for VRK1 (UniProt Q99986), the figure is -0.018; as for WEE1 (UniProt P30291), -0.083; as for VTI1A (UniProt Q96AJ9), 0.024.

Consider WASHC2A (UniProt Q641Q2), for which the log2 fold change was -0.009. As for TMEM9 (UniProt Q9P0T7), the figure is -0.007; as for VPS33A (UniProt Q96AX1), -0.033; as for TMEM70 (UniProt Q9BUB7), -0.026. On to XRCC5 (UniProt P13010), for which the log2 fold change is 0.076. As for TRAPPC3 (UniProt O43617), the figure is 0.007; as for TNPO3 (UniProt Q9Y5L0), -0.012; as for TPM2 (UniProt P07951), -0.003.

Regarding UBE4B isoform 4 (UniProt O95155), the log2 fold change was -0.048. As for USP14 (UniProt P54578), the log2 fold change was 0.007. To VPS50 (UniProt Q96JG6) belongs 0.007; to TMEM87B (UniProt Q96K49), 0.063; to TMEM263 (UniProt Q8WUH6), -0.042. As for TYW1 (UniProt Q9NV66), the figure is 0.013; as for VPS33B (UniProt Q9H267), 0.118; as for TMEM164 (UniProt Q5U3C3), -0.013. To WASH2P (UniProt Q6VEQ5) belongs 0.001; to TOMM5 isoform 2 (UniProt Q8N4H5), 0.073. As for TRIP10 isoform 2 (UniProt Q15642), the log2 fold change was 0.062.

As for TMEM106B (UniProt Q9NUM4), the log2 fold change is 0.04. As for TMTC3 (UniProt Q6ZXV5), the figure is -0.007; as for USP24 (UniProt Q9UPU5), 0.099; as for VWA8 (UniProt A3KMH1), 0.011. Turning to UBLCP1 (UniProt Q8WVY7), the log2 fold change is 0.044. For VARS2, A0A0G2JL52, the log2 fold change is -0.009. As for TRMT10A (UniProt Q8TBZ6), the figure is -0.025.
